# Compound activity (PubChem BioAssay)
# Rows were chosen to be rich in hits. Some 1.4% of all compounds tested hit in one or more screens of this group.
# GLD-1 TGE inh = GLD-1/TGE RNA complex disruptors, primary screen, biochemical, fluorescence polarization; Female germline-specific tumor suppressor gld-1 (Caenorhabditis elegans), Q17339; purified GLD-1 + fluorescein TGE RNA; inhibition, % at 5.96 µM; hit rate 0.44% among 320,000;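 active means percent inhibition above a per-plate cutoff, the plate mean of test compounds plus 3 SD, cut at about 30% in these data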;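 further: 0% = DMSO wells with GLD-1 and probe and 100% = wells lacking GLD-1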
# MCL1 BIM primary = inhibitors of MCL1 binding to BIM-BH3, primary screen, biochemical, fluorescence polarization; Induced myeloid leukemia cell differentiation protein Mcl-1 (Homo sapiens), Q07820; GST-MCL1 / FITC-Bim-BH3 fluorescence polarization; inhibition, % at 10.9 µM; hit rate 0.68% among 320,000; AID 2057, 2009;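 active means inhibition above the mean inhibition of all tested compounds plus 3 SD, set per campaign, cut at about 40% in these data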;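 further: 0% = DMSO wells and 100% = unlabeled Bim-BH3 peptide control; higher means more loss of mP so more displacement of Bim peptide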
# BCLXL inh = inhibitors of human Bcl-xL, primary screen, biochemical, fluorescence polarization, HTS | GST-Bcl-xL / FITC-Bim BH3 peptide fluorescence polarization | inhibition, % at 10.9 µM | hit rate 0.7% among 320,000;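 active means inhibition above the mean of all tested compounds plus 3 SD, cutoff set per campaign, cut at about 30% in these data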;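 further: 0% = DMSO wells and 100% = unlabeled Bim-BH3 peptide competitor; inhibitors lower millipolarization by displacing the labeled peptide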
# Target sequence (Q07817 whole entry, looked up): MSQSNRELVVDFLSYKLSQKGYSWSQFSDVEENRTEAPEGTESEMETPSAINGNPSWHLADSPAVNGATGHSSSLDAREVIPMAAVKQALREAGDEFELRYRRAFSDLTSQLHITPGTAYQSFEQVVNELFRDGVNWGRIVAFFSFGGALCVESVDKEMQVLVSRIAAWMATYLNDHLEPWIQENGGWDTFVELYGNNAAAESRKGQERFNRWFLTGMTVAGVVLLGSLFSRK
# MEX-5 binding = MEX-5 zinc finger RNA-binding disruptors – biochemical, C. elegans, fluorescence polarization, MLPCN library, primary screen; Zinc finger protein mex-5 (Caenorhabditis elegans), Q9XUB2; MEX-5/FITC-TCR2 RNA binding; active compounds read low; hit rate 0.38% among 300,000; activity score (negative = inhibition of binding), % at 10 µM;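 active means inhibition past about -25% in most replicates, and total fluorescence under double the plate's negative control median, limit read from the data; inconclusive means replicates evenly split on the limit, or fluorescence at least double controls; inactive means too little inhibition in most replicates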;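 further: 0% = DMSO and -100% = 5 µM competing unlabeled TCR2 RNA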
# Target sequence (Q9XUB2 whole entry, looked up): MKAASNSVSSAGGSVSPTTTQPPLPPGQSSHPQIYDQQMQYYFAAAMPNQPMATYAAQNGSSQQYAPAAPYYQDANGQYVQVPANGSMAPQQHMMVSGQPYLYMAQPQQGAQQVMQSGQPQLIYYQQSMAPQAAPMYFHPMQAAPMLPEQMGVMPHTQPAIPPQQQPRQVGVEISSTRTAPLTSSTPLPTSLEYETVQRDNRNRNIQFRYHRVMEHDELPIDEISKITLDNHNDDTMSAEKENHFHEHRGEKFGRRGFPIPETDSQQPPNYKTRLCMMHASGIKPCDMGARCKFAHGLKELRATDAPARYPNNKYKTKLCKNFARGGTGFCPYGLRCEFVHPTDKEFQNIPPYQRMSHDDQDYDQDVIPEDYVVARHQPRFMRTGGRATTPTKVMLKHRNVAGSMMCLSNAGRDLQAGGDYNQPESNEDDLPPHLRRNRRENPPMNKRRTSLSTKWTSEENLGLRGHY
# EBV gp42 inh = Epstein-Barr virus gp42 inhibitors, primary screen, biochemical, uHTS, fluorescence polarization; Glycoprotein 42 (Epstein-Barr virus (strain AG876)), Q1HVG2; Fluorescence polarization binding assay, mP read-out; inhibition, % (tested at 21.74 µM); hit rate 0.42% among 220,000; AID 1085, 2008; in the data active means inhibition above about 50%
# eLon inh = inhibitors of E. coli Lon protease, primary screen, biochemical, fluorescence polarization; AID 602123, 2011; hit rate 0.42% among 360,000; inhibition, % at 7.94 µM; purified E. coli Lon protease; in the data active means inhibition above about 13%, passing the limit was not always enough;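 further: 0% = enzyme with probe and DMSO and 100% = no enzyme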
# BCLXL inh confirm = Bcl-xL inhibitors blocking Bim BH3 binding, confirmation, counter-screen for MCL1 inhibitor project, biochemical, fluorescence polarization | shares compounds with MCL1 BIM primary | GST-Bcl-xL / FITC-Bim BH3 peptide FP binding | inhibition, % at 10.9 µM | hit rate 54% among 1,700;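 active means inhibition above a cutoff equal to the mean inhibition of all tested compounds plus 3 SD, cut at about 30% in these data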;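 further: 0% = DMSO wells and 100% = unlabeled Bim BH3 control peptide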
# MCL1 inh confirm = inhibitors of MCL1 binding to BIM-BH3, confirmation, biochemical, fluorescence polarization, triplicate; shares compounds with MCL1 BIM primary; GST-MCL1 / FITC-Bim-BH3 fluorescence polarization; inhibition, % at 10.9 µM; hit rate 61% among 1,700;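 active means inhibition above the average of all tested compounds plus 3 SD, cut at about 40% in these data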;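 further: 0% = DMSO wells and 100% = unlabeled Bim-BH3 control peptide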
# Starred values were filed as active, the others as inactive; ? = inconclusive; · = no result given; + = active, no number; ! = not confirmed by another sample.
SMILES,GLD-1 TGE inh,MCL1 BIM primary,BCLXL inh,MEX-5 binding,EBV gp42 inh,eLon inh,BCLXL inh confirm,MCL1 inh confirm
CCC1CCc2sc(C(=O)OCC(=O)N(CCOC)c3c(N)n(Cc4ccccc4)c(=O)[nH]c3=O)cc2C1 (stereo not given),5.1,-1.8,1.6,4.3,·,-10.0,·,·
O=C(N=Nc1c(O)[nH]c2ccccc12)c1cc(-c2cccs2)[nH]n1,-5.3,43.2*,15.3,-2.6,49.2,7.2,11.7,31.4
O=C(NCCO)C(=O)NCC1OCCCN1S(=O)(=O)c1cc(F)ccc1F (stereo not given),-10.8,-1.4,-1.1,4.0,·,-7.3,·,·
CCOC(=O)c1cc2c(=O)n3ccccc3nc2n(Cc2ccco2)c1=NC(=O)c1ccc(OC)cc1,9.8,41.2*,26.9,-6.0,-21.4,-14.7,10.8,-2.0
Cc1nc(C)n(CCNS(=O)(=O)c2ccc(C)c(C)c2)n1,-4.2,5.8,2.7,-3.7,·,-6.2,·,·
Cc1sc2nc(CSC(C)C(=O)Nc3ccc(Cl)cn3)[nH]c(=O)c2c1C (stereo not given),2.0,19.8,10.4,·,·,-16.9,·,·
O=C(Cc1ccc(Br)cc1)N1CCN(c2ccc(F)cc2)CC1,-1.0,4.0,2.9,-0.9,4.4,-4.6,·,·
Cc1ccc([C@@H]2C3COCC=C3C(C#N)=C(N)C2(C#N)C#N)o1 (stereo not given in full),77.7*,104.9*,96.5*,-22.1,-1.4,69.1*,71.2*,73.9*
O=[N+]([O-])c1cccc(Oc2cnccn2)c1,6.2,40.8*,2.5,2.6,·,1.7,4.7,1.6
Cc1nc2c([nH]1)C1(CCN(Cc3ccccc3)CC1)C(C#N)=C(N)O2,93.1*,+,163.5*,·,14.2,10.3,32.1*,46.3*
O=C1/C(=C/c2ccco2)SC(=S)N1C1CCS(=O)(=O)C1 (stereo not given),18.1,67.3*,29.8,-1.3,2.4,4.3,13.9,18.4
CCOCCCn1c(=N)c(C(N)=S)cc2c(=O)n3cccc(C)c3nc21,-4.5,30.0,22.8,-1.9,-18.6,-12.6,·,·
O=C(NCN1CCN(c2ccccc2)CC1)c1cnccn1,3.4,140.1*,3.2,0.4,·,-4.1,6.8,6.2
C=CCN(CC=C)C(=S)Nc1cc(Cl)ccc1OC,2.4,4.1,2.9,1.9,-8.9,7.1,·,·
O=C(O)C1Nc2c(O)cc(Cl)c([N+](=O)[O-])c2C2C=CCC12 (stereo not given),6.1,101.2*,78.0*,-60.4*,87.5*,-8.9,43.2*,101.3*
FC(F)(F)c1ccccc1C1=CC(c2ccccc2)n2ncnc2N1 (stereo not given),-1.2,-4.4,-2.6,-2.1,·,-11.1,·,·
COc1cc(/C=C2\S/C(=N/S(=O)(=O)c3ccccc3)NC2=O)c([N+](=O)[O-])cc1OC,17.1,37.9,36.9*,-5.0,4.3,4.7,·,·
O=[N+]([O-])c1ccc(Cl)c(-c2ccc(/C=N/n3cnnc3)o2)c1,-4.0,3.4,-0.1,-1.1,·,3.7,·,·
C=CCc1cccc(/C=N/NC(=O)CNc2cccc3ccccc23)c1O,9.3,47.3*,0.5,-1.1,1.9,3.2,11.1,53.6*
O=c1cc(-c2ccc(O)cc2)oc2c(O)c(O)c(O)c(O)c12,-1.0,47.4*,10.5,·,-3.1,-13.0,14.8,54.5*
O=C(O)C(S)C(S)C(=O)O (stereo not given),8.7,84.0*,27.8,-20.6,·,-6.8,37.8*,85.8*
Cc1ccc(NC(=O)c2cc(-c3ccc(C)o3)nc3ccccc23)cc1,5.1,12.9,7.9,0.1,-22.0,-11.8,·,·
CCc1[nH]c(=O)[nH]c1C(C)S(=O)(=O)c1ccc(C)cc1 (stereo not given),3.5,8.1,8.9,-0.1,5.5,-7.0,·,·
CCOC(=O)C[C@H]1c2ccc(C(F)(F)F)cc2S(=O)(=O)N1c1cccc(OC)c1,0.0,41.0*,7.3,1.1,·,10.9,-5.4,42.8*
COc1cc(-c2nc(-c3ccccn3)no2)cc(OC)c1OC,1.7,41.4*,4.9,-1.4,-5.3,-9.3,20.4,34.4
SMILES,GLD-1 TGE inh,MCL1 BIM primary,BCLXL inh,MEX-5 binding,EBV gp42 inh,eLon inh,BCLXL inh confirm,MCL1 inh confirm
O=c1cc2oc3cc(O)c(O)cc3c(-c3ccccc3[N+](=O)[O-])c-2cc1O,8.4,86.5*,31.0*,-10.7,·,2.9,61.6*,103.5*
COc1ccc(NS(=O)(=O)c2ccc(NC(=S)NC(=O)c3cccnc3)cc2)nn1,2.0,9.2,12.4,0.9,-12.9,2.6,·,·
COc1ccc(CN2CCNC(=O)C2CC(=O)N(C)Cc2nc(C)cs2)c(OC)c1 (stereo not given),7.7,9.7,15.4,-0.6,·,8.1,·,·
Cc1ccc(-c2[nH]c(=O)n3ccncc23)s1,27.9,56.5*,58.5*,-7.7,28.0,2.4,66.0*,91.0*
CCOC(=O)c1c(C)oc2c1c(C=NCC1CCCO1)c(O)c1ccccc12 (stereo not given),·,·,·,·,-20.2,29.1,·,·
Oc1ccc(/C=N/Nc2ncnc3c2ncn3Cc2ccccc2)cc1O,2.8,57.2*,7.4,0.8,3.0,-2.2,11.0,33.3
O=C1N(c2cccc(Cl)c2)C(c2ccccc2)N2CCCN12 (stereo not given),-4.4,-0.8,3.1,1.2,-20.6,-20.3,·,·
CCOc1ccccc1N(CC(=O)Nc1ccccc1F)S(=O)(=O)c1ccccc1,2.9,8.2,8.1,2.2,·,-3.9,·,·
CCOc1ccc(N)c(SSc2cc(OCC)ccc2N)c1,-0.2,15.1,0.8,-1.7,·,-1.0,·,·
O=c1[nH]c2cc3c(cc2cc1CN(Cc1ccc2c(c1)OCO2)Cc1nnnn1CC1CCCO1)OCO3 (stereo not given),65.0*,74.3*,69.8*,0.6,-7.9,9.2,9.8,6.7
Cc1ccc(C)c(S(=O)(=O)N2CCN(C(=O)Cc3sc(C)nc3-c3ccc(F)cc3)CC2)c1,·,·,·,·,·,0.3,·,·
